Results as given in PubChem BioAssay (EPA / NIEHS).
Inconclusive results are not listed. Activity calls are given as the source filed them. The calls were made as follows, unless noted: active = hit-call score of the fitted dose curve at least 0.9, where 1 is the maximum; inactive = score below 0.9.

Key:
[1] = BSK_LPS_SRB: Viability Assessment in the BioMAP Diversity Plus: LPS Assay (AID 2283079); conditions: primary human HUVEC with PBMC;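 also: total protein by sulforhodamine B absorbance as a cytotoxicity measure; measured one day after compound addition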
Summary of the method: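 SRB viability endpoint: cells fixed with 10% TCA, stained with 0.1% SRB, read at 560 nm, 24 h post-dose. HUVEC/PBMC co-culture; signal change in either direction scored relative to DMSO.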

[2] = read-out: Interleukin-1 alpha (IL1a), IL1A (gene 3552); experiment: BSK_LPS_IL1a: BioMAP Diversity Plus: LPS Assay for Interleukin-1 alpha (IL1a) Biomarker Activity (AID 2283080); conditions: primary human HUVEC with PBMC; actives raise or lower the signal
Summary of the method: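 Readout is IL-1a level by ELISA, 24 h post-dose, fitted as gain or loss relative to DMSO. System: LPS-activated human primary co-culture of vascular endothelium and peripheral blood mononuclear cells, with parallel SRB total-protein cytotoxicity.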

[3] = read-out: Monocyte Chemoattractant Protein-1 (MCP1), CCL2 (gene 6347); experiment: BSK_LPS_MCP1: BioMAP Diversity Plus: LPS Assay for Monocyte Chemoattractant Protein-1 (MCP1) Biomarker Activity (AID 2283081); conditions: primary human HUVEC with PBMC; actives raise or lower the signal;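 as to AC50: secreted MCP-1 protein quantified by ELISA in culture supernatant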
Summary of the method: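 Secreted MCP-1 read by ELISA at 24 h post-dosing in an LPS-activated co-culture of endothelial cells with peripheral blood mononuclear cells. Fits run in both directions, DMSO as baseline; parallel SRB staining tracks overt cytotoxicity.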

[4] = BSK_LPS_PGE2: BioMAP Diversity Plus: LPS Assay for Prostaglandin E2 (PGE2) Biomarker Activity (AID 2283082); conditions: primary human HUVEC with PBMC; actives raise or lower the signal;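 as to AC50: secreted prostaglandin E2 measured by ELISA in LPS-stimulated co-culture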
Summary of the method: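 HUVEC plus human PBMC co-culture stimulated with LPS; secreted PGE2 quantified by ELISA 24 h after chemical dosing. Activity fitted bidirectionally against DMSO baseline; parallel SRB staining (0.1% SRB after 10% TCA fixation, 560 nm) flags overt cytotoxicity.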

[5] = read-out: Macrophage colony-stimulating factor (MCSF), CSF1 (gene 1435); experiment: BSK_LPS_MCSF: BioMAP Diversity Plus: LPS Assay for Macrophage colony-stimulating factor (MCSF) Biomarker Activity (AID 2283083); conditions: primary human HUVEC with PBMC; actives raise or lower the signal
Summary of the method: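 Bidirectional fitting against DMSO was applied to M-CSF levels read by ELISA at 24 h post-dose. The system pairs human umbilical vein endothelium with peripheral blood mononuclear cells; parallel SRB staining tracked cytotoxicity.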

[6] = read-out: Tissue Factor, F3 (gene 2152); experiment: BSK_LPS_TissueFactor: BioMAP Diversity Plus: LPS Assay for Tissue Factor Biomarker Activity (AID 2283084); conditions: primary human HUVEC with PBMC; actives raise or lower the signal
Summary of the method: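 Compound was added to an endothelial cell/PBMC co-culture, and after 24 h tissue factor (CD142) was read by ELISA. Gain or loss of signal was fitted against a DMSO baseline, and parallel SRB staining (560 nm) tracked overt cytotoxicity.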

[7] = read-out: Tumor necrosis factor (Homo sapiens) (UniProt P01375); experiment: BSK_LPS_TNFa: BioMAP Diversity Plus: LPS Assay for Tumour Necrosis Factor alpha (TNFa) Biomarker Activity (AID 2283085); conditions: primary human HUVEC with PBMC; actives raise or lower the signal
Summary of the method: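 Human umbilical vein endothelial cells co-cultured with PBMC and stimulated with LPS. TNFa was measured by ELISA 24 h after chemical dosing, fitted bidirectionally relative to DMSO.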

[8] = read-out: Vascular cell adhesion molecule 1 (VCAM1), VCAM1 (gene 7412); experiment: BSK_LPS_VCAM1: BioMAP Diversity Plus: LPS Assay for Vascular cell adhesion molecule 1 (VCAM1) Biomarker Activity (AID 2283086); conditions: primary human HUVEC with PBMC; actives raise or lower the signal
Summary of the method: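 Human umbilical vein endothelial cells co-cultured with PBMC and stimulated with LPS; VCAM-1 measured by ELISA 24 h after dosing. Bidirectional curve fitting against DMSO baseline; cytotoxicity tracked in parallel by SRB total-protein staining.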

CD38, CD38 (gene 952) = experiment: BSK_SAg_CD38: BioMAP Diversity Plus: SAg Assay for CD38 Biomarker Activity (AID 2283087); conditions: primary human HUVEC with PBMC; actives raise or lower the signal
Summary of the method: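 Human HUVEC plus PBMC co-culture stimulated with superantigen; CD38 measured by ELISA 24 h after chemical dosing. Fluorescence read-out, bidirectional fit against DMSO; cytotoxicity tracked in parallel by SRB and Alamar Blue.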

CD40, CD40 (gene 958) = experiment: BSK_SAg_CD40: BioMAP Diversity Plus: SAg Assay for CD40 Biomarker Activity (AID 2283088); conditions: primary human HUVEC with PBMC; actives raise or lower the signal
Summary of the method: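 CD40 is measured by fluorescence ELISA in an endothelial/PBMC primary human co-culture at 24 h post-dose. Fitting is bidirectional, DMSO baseline. Parallel SRB staining (560 nm) flags cytotoxicity.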

CD69, CD69 (gene 969) = experiment: BSK_SAg_CD69: BioMAP Diversity Plus: SAg Assay for CD69 Biomarker Activity (AID 2283089); conditions: primary human HUVEC with PBMC; actives raise or lower the signal;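 as to AC50: cell surface CD69 protein quantified by ELISA with fluorescence detection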
Summary of the method: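 HUVEC co-cultured with PBMC were dosed with chemical, and CD69 was measured by ELISA with fluorescence read-out 24 h later. Bidirectional curve fitting used DMSO as negative control and activity baseline.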

[9] = read-out: E-selectin (Homo sapiens) (UniProt P16581); experiment: BSK_SAg_Eselectin: BioMAP Diversity Plus: SAg Assay for Eselectin Biomarker Activity (AID 2283091); conditions: primary human HUVEC with PBMC; actives raise or lower the signal
Summary of the method: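 Cell-surface E-selectin is read by ELISA at 24 h in the SAg co-culture of HUVEC and PBMC. Curves are fitted in both directions relative to DMSO. Parallel SRB total-protein staining tracks overt toxicity.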

[10] = read-out: Monokine induced gamma interferon (MIG), CXCL9 (gene 4283); experiment: BSK_SAg_MIG: BioMAP Diversity Plus: SAg Assay for Monokine induced gamma interferon (MIG) Biomarker Activity (AID 2283092); conditions: primary human HUVEC with PBMC; actives raise or lower the signal
Summary of the method: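 HUVEC plus human PBMC co-culture, chemicals dosed and MIG (CXCL9) quantified by ELISA at 24 h. Bidirectional curve fitting against DMSO as negative control and baseline, so both gain and loss of signal count as activity.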

[11] = BSK_SAg_PBMCCytotoxicity: PBMC Cytotoxicity Assessment in the BioMAP Diversity Plus: SAg Assay (AID 2283093); conditions: primary human HUVEC with PBMC;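 also: PBMC viability measured as Alamar Blue reduction fluorescence at 546/580 nm; fitted both ways against DMSO so a hit may be loss or gain of signal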;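 as to AC50: PBMC superantigen activated with SEB plus TSST-1 one hour after compound addition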
Summary of the method: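 Human umbilical vein endothelial cells co-cultured with PBMC; PBMC (75,000/well) pre-treated with compound 1 h, then activated with SEB and TSST-1 (20 ng/mL final each) for 90 h. Alamar Blue added 6 h, fluorescence 546/580 nm; bidirectional fit versus DMSO.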

[12] = read-out: Interleukin-8 (IL8), CXCL8 (gene 3576); experiment: BSK_SAg_IL8: BioMAP Diversity Plus: SAg Assay for Interleukin-8 (IL8) Biomarker Activity (AID 2283094); conditions: primary human HUVEC with PBMC; actives raise or lower the signal
Summary of the method: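 Human umbilical vein endothelial cells co-cultured with PBMC, stimulated with superantigen; IL-8 measured by ELISA 24 h after chemical dosing. Bidirectional fitting versus DMSO; SRB staining in parallel cultures tracks cytotoxicity.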

[13] = BSK_SAg_Proliferation: Cell Proliferation Assessment in the BioMAP Diversity Plus: SAg Assay (AID 2283095); conditions: primary human HUVEC with PBMC
Summary of the method: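 Human umbilical vein endothelial cells co-cultured with PBMC; sulforhodamine B total-protein staining (0.1% SRB after 10% TCA fixation, absorbance 560 nm) at 96 h in sub-confluent culture. Fitted bidirectionally against DMSO.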

[14] = BSK_SAg_SRB: Viability Assessment in the BioMAP Diversity Plus: SAg Assay (AID 2283096); conditions: primary human HUVEC with PBMC;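 also: cells read one day after compound addition; hits may be either gain or loss of signal compared with DMSO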
Summary of the method: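 Endothelial/PBMC primary human co-culture; compound 24 h; fix 10% TCA, stain 0.1% SRB, A560; protein content as cytotoxicity proxy; bidirectional curve fit, DMSO = baseline.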

[15] = biological target: human CYP19A1, CYP19A1 (gene 1588) (UniProt P11511); experiment: NVS_ADME_hCYP19A1: NovaScreen (NVS) CYP450-related Enzyme Activity (ADME) Assay for human CYP19A1 (AID 2283098; active = hit-call score of the fitted dose curve at least 0.9, where 1 is the maximum)
Summary of the method: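 Cell-free enzyme assay with recombinant protein and a specific fluorogenic substrate, read by fluorescence intensity 0.5 h after dosing. Primary screen ran in duplicate at 10 uM; actives were retested in concentration series. Loss of signal versus acetonitrile baseline.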

[16] = read-out: Monocyte Chemoattractant Protein-1 (MCP1), CCL2 (gene 6347); experiment: BSK_SAg_MCP1: BioMAP Diversity Plus: SAg Assay for Monocyte Chemoattractant Protein-1 (MCP1) Biomarker Activity (AID 2283090); conditions: primary human HUVEC with PBMC; actives raise or lower the signal
Summary of the method: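 MCP-1 levels in the endothelial–PBMC SAg co-culture were quantified by ELISA at 24 h post-dosing; both increases and decreases versus DMSO scored. Cytotoxicity monitored by SRB total protein in parallel cultures.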

Measured: AC50

E-selectin (Homo sapiens), sequence (P16581 whole entry, looked up): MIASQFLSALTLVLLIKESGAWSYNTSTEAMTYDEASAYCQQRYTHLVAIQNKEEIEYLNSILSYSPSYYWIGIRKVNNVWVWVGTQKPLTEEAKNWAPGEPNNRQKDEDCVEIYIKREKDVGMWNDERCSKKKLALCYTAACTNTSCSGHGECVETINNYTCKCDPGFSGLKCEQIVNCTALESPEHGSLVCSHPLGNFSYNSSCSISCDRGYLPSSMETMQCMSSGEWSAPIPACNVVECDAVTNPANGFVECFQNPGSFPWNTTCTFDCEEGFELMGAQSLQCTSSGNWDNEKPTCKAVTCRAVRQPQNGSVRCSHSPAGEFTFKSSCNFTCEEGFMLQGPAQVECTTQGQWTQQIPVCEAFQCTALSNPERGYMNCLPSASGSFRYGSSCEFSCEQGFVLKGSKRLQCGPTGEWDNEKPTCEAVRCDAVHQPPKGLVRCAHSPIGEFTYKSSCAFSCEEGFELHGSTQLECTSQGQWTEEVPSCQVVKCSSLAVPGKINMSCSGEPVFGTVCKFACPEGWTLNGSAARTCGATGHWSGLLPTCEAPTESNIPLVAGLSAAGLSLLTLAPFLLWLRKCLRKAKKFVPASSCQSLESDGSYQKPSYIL
Tumor necrosis factor (Homo sapiens), sequence (P01375 whole entry, looked up): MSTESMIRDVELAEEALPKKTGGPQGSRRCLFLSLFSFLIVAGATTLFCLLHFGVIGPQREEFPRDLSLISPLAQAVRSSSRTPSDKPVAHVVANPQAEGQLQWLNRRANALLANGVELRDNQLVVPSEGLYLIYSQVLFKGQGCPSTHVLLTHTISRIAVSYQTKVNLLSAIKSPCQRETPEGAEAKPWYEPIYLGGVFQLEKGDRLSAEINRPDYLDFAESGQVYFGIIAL
human CYP19A1, CYP19A1 (gene 1588), sequence (P11511 whole entry, looked up): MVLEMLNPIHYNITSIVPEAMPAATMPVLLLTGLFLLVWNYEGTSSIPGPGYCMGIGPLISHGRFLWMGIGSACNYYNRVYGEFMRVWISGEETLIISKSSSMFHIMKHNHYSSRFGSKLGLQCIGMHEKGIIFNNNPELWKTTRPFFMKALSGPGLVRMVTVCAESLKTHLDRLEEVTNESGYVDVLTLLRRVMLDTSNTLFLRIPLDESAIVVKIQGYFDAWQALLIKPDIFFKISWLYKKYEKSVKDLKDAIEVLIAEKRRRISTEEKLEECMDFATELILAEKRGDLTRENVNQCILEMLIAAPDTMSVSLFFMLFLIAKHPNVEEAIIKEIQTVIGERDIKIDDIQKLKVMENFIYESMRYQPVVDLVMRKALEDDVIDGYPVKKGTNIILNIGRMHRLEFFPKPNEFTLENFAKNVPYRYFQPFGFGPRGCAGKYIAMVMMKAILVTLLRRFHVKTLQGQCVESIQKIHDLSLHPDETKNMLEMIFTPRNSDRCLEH

C1CC2OC2CC1C1CO1 (stereo not drawn)
not listed: [15] | [16]
inactive: all other assays above

CCOC(=O)C(O)(c1ccc(Cl)cc1)c1ccc(Cl)cc1
active: [1] 34.2 µM | [2] 30.3 µM | [3] 39.1 µM | [5] 28.2 µM | [6] 34 µM | [7] 39.3 µM | [8] 34 µM | CD38, CD38 (gene 952) 29.4 µM | CD40, CD40 (gene 958) 30.4 µM | CD69, CD69 (gene 969) 36 µM | [9] 31.7 µM | [10] 39.3 µM | [11] 33.7 µM | [12] 32.9 µM | [13] 30.9 µM | [14] 32.3 µM
inactive: [4]

Cc1cc(-c2ccc(N)c(C)c2)ccc1N
active: [4] 7.16 µM | [13] 11.8 µM
not listed: [16]
inactive: all other assays above

N#Cc1ccc(N(CC(N)=O)CC(F)(F)F)cc1C(F)(F)F
not listed: [14] | [15] | [16]
inactive: all other assays above

CC1=C2C[C@H]3[C@@H](CC=C4C[C@@H](O)CC[C@@]43C)[C@@H]2CC[C@]12O[C@@H]1C[C@H](C)CN[C@H]1[C@H]2C
not listed: [5] | [15]
inactive: all other assays above

C=CC(N)=O
not listed: [15]
inactive: all other assays above
